From PubChem BioAssay
A number with no mark means an inactive call. The source made the active and inactive calls. Cut-off read from the data, not from the text of the source: active = fold change permeability below about 0.7 or above about 1.3; inactive = in between.

Experiment: modulators of brain endothelial barrier permeability, primary screen, cell-based, FITC-avidin fluorescence, HTS (AID 1963498); note: test concentration not given here
Conditions: actives lie on both sides

| Structure (SMILES) | fold change permeability |
| --- | --- |
| CC(=O)c1ccc2c(c1)N(CCCN(C)C)c1ccccc1S2 | 1.6 (active) |
| COc1ccccc1CNCCCCCCNCCCCCCCCNCCCCCCNCc1ccccc1OC | 0.8 |
| CCCCS(=N)(=O)CCC(N)C(=O)O (stereo not given) | 1.1 |
| O=C1S/C(=C\c2ccc(OCc3ccc(B(O)O)cc3)cc2)C(=O)N1Cc1ccc(F)cc1 | 1.2 |
| N#CC(=C(/N)Sc1ccccc1N)/C(C#N)=C(\N)Sc1ccccc1N | 1.6 (active) |
| O=C(/C=C/c1ccc(O)cc1)c1ccc(O)cc1O | 1.2 |
| C#CCn1c(=O)c2c(ncn2C)n(C)c1=O | 0.9 |
| O=C1c2c(O)cc(O)cc2O[C@H](c2ccc(O)c(O)c2)[C@H]1O | 1 |
| CC1=C(/C=C/C(C)=C/C=C/C(C)=C\C(=O)O)C(C)(C)CCC1 | 1.4 (active) |
| COc1ccccc1CN[C@H]1CCCN[C@H]1c1ccccc1 | 0.7 (active) |
| CN1C2CCC1CC(OC(c1ccccc1)c1ccccc1)C2 (stereo not given) | 1.7 (active) |
| O=C(Nc1ccc(-n2nc(C(F)(F)F)cc2C(F)(F)F)cc1)c1ccncc1F | 1.2 |
| COc1ccccc1-c1cc(Nc2cccc(CS(N)(=O)=O)c2)ncn1 | 0.9 |
| Cn1c(=O)c2c(ncn2CC2OCCO2)n(C)c1=O | 1 |
| COc1cc2c(CCNC(C)=O)c[nH]c2cc1O | 1.1 |
| NC(N)=NCCCCN=C(N)N | 1.2 |
| CC(=O)OC(C)C[N+](C)(C)C (stereo not given) | 1 |
| CC1=C(/C=C/C(C)=C/C=C/C(C)=C/C(=O)O)C(C)(C)CCC1 | 1.3 (active) |
| N=C(N)SCCN | 1.1 |
| C=CCN1CCc2c(cc(O)c(O)c2Br)[C@@H](c2ccccc2)C1 | 1 |

| Structure (SMILES) | fold change permeability |
| --- | --- |
| CNC(=O)Oc1ccc2c(c1)[C@]1(C)CCN(C)[C@@H]1N2C | 0.8 |
| Cc1cc(C(C)(C)C)c(O)c(C)c1CC1=NCCN1 | 0.8 |
| C[N+](C)(C)CC=O | 1.1 |
| CSc1ccc2c(c1)C(N1CCN(C)CC1)Cc1ccccc1S2 (stereo not given) | 0.9 |
| CC(C)(C)c1cc(/C=C(\C#N)C(N)=S)cc(C(C)(C)C)c1O | 1.5 (active) |
| O=[N+]([O-])c1ccc(CSc2ncnc3c2ncn3[C@@H]2O[C@H](CO)[C@@H](O)[C@H]2O)cc1 | 0.8 |
| CCN1CCC[C@H]1CNC(=O)c1cc(S(N)(=O)=O)ccc1OC | 0.7 (active) |
| CSc1c(C)c(SC)n2ccncc12 | 1.3 (active) |
| C[N+](C)(C)CCOC(N)=O | 0.9 |
| C=C(C)C1CC=C(C(=O)O)CC1 (stereo not given) | 0.9 |
| N#CC(C#N)=C(N)/C(C#N)=C/c1cc(O)c(O)c(O)c1 | 1.7 (active) |
| Cc1cc(O)c2c(c1)C(=O)c1cc(O)cc(O)c1C2=O | 1.3 (active) |
| C[C@H](Cc1ccc(O)c(O)c1)[C@@H](C)Cc1ccc(O)c(O)c1 | 1 |
| COc1cc2nc(N3CCN(C(=O)C4COc5ccccc5O4)CC3)nc(N)c2cc1OC (stereo not given) | 1.4 (active) |
| CN(C)C(=O)Nc1cccc(-c2ccc(N(C)C)cc2)c1 | 1.1 |
| O=C(O)CCCCN(CCc1ccccc1OCc1ccc(CCc2ccccc2)cc1)Cc1ccc(C(=O)O)cc1 | 1.2 |
| Cc1ccccc1N1CCN(CCc2nnc3n2CCCC3)CC1 | 0.9 |
| Cn1ccc2cc3c(cc21)CCN3C(=O)Nc1cccnc1 | 1.4 (active) |
| Nc1nc2c(cnn2CCc2ccccc2)c2nc(-c3ccco3)nn12 | 0.7 (active) |
| CCCCC[C@H](CC(=O)NO)C(=O)N[C@H](C(=O)N1CCC[C@H]1CO)C(C)C | 1.2 |
